These results are taken from the supplement of paper PMC10849652.

The full data set covers some 7,900 targets. This sample favours those with a hit. About 0.6% of all pairs of compound and target were hits. Unmarked numbers belong to inactive results.

Holding throughout (assay): log2 fold change, soluble protein after heating vs DMSO (PISA); higher = thermal stabilisation; K562 cells, 10 uM, 30 min; active = over 0.2 and 3.5 SD of the protein, either way, in both replicates (recomputed)
Compound in experiment [1]: C1COCCN1CCN2C3=CC=CC=C3N=C2NC(=O)C4=CC(=CC=C4)[N+](=O)[O-] [IRAK-1-4 Inhibitor I]
Put shortly: (§1)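 For each measurement, 10 μM compound was applied for 30 min to K562 cells at 2×10^6 cells/mL. Aliquots were heated for 3 min across 48°C-58°C, pooled, and extracted in PBS with 0.5% NP-40 at 4°C; the supernatant after 21,000xg for 90 min was soluble protein. This was quantified by TMTpro 16plex LC-MS/MS with channel sums equalised, and thermal stability was reported relative to control samples from duplicates, on a log2 fold-change scale.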

Compound in experiment [2]: C=CC(=O)N1CCC[C@@H](n2nc(-c3ccc(Oc4ccccc4)cc3)c3c(N)ncnc32)C1 [ibrutinib]
The gist of the method: as §1

Compound in experiment [3]: CC(=O)c1cnc2ccc(-c3cc(Cl)c(O)c(Cl)c3)nc2c1N[C@H]1CC[C@H](CN(C)C)CC1
Put shortly:
as §1

Compound in experiment [4]: CC(C)(C)Cn1c(N)nc2ccc(-c3[nH]c(C(C)(C)C)nc3-c3ccc(F)cc3)nc21 [ralimetinib]
Put shortly: as §1

Compound in experiment [5]: CC(C)(O)CC(=O)NCCn1ccc2ncnc(Nc3ccc(Oc4cccc(C(F)(F)F)c4)c(Cl)c3)c21
The gist of the method: as §1

Compound in experiment [6]: CC(C)C1=C2N=C(C=C(N2N=C1)NCC3=CC=CC=C3)NCCCCCCN
The gist of the method:
as §1

Compound in experiment [7]: CC(C)C[C@@H](C=O)NC(=O)[C@H](CC(C)C)NC(=O)[C@H](CC(C)C)NC(=O)OCc1ccccc1
Put shortly: as §1

Compound in experiment [8]: CC(C)N(C[C@H]1O[C@@H](n2cnc3c(N)ncnc32)[C@H](O)[C@@H]1O)[C@H]1C[C@@H](CCc2nc3cc(C(C)(C)C)ccc3[nH]2)C1 [pinometostat]
The gist of the method: as §1

Compound in experiment [9]: CC1=C(C(CC(=O)N1)C2=CC=C(C=C2)C(F)(F)F)C(=O)NC3=C(C=C4C(=C3)C=NN4)F
Put shortly:
as §1

Compound in experiment [10]: CC1=C(C2=C(C=C1)C(=O)C3=CC=CC=C3N2CCCN)C
The gist of the method: as §1

Chain of UniProt Q86VP1 (Q86VP1 whole entry, looked up): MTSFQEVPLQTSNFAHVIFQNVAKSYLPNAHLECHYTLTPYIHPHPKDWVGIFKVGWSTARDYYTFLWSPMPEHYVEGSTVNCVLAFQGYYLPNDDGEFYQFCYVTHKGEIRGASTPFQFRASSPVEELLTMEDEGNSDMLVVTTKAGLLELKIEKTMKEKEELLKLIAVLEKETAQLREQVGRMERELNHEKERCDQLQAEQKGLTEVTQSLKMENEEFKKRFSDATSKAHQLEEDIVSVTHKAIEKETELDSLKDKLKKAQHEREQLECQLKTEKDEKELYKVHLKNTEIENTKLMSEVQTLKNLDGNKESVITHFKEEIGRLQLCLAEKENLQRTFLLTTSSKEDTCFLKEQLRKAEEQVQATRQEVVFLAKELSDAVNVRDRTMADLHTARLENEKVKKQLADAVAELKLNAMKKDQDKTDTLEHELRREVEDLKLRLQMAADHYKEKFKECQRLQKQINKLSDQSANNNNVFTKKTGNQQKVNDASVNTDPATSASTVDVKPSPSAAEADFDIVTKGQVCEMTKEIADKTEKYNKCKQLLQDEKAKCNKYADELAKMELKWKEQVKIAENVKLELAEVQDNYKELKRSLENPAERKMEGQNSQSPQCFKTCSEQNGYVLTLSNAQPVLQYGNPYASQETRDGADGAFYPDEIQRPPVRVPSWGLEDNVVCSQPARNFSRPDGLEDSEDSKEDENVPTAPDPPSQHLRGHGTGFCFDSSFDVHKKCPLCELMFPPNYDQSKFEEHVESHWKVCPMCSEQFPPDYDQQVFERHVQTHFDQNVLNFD
Chain of UniProt Q8TC07 (Q8TC07 whole entry, looked up): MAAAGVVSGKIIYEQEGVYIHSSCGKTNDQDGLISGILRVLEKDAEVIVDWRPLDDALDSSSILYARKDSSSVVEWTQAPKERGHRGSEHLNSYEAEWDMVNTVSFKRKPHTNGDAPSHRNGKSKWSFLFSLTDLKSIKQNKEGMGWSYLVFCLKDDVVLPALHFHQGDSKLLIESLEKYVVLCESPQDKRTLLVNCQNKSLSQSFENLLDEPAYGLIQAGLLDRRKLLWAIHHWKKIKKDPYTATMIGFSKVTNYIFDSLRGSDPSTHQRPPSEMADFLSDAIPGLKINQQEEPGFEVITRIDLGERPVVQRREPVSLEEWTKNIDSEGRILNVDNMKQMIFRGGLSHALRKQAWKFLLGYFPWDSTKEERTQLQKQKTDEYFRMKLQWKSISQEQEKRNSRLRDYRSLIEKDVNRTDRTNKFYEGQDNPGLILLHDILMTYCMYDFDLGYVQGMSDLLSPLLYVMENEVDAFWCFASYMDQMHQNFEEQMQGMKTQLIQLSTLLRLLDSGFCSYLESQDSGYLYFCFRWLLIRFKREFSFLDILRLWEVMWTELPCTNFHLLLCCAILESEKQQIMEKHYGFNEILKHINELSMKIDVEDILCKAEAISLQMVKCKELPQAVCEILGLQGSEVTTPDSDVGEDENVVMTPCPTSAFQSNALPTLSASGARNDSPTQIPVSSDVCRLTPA
Chain of UniProt Q5JUR7 (Q5JUR7 whole entry, looked up): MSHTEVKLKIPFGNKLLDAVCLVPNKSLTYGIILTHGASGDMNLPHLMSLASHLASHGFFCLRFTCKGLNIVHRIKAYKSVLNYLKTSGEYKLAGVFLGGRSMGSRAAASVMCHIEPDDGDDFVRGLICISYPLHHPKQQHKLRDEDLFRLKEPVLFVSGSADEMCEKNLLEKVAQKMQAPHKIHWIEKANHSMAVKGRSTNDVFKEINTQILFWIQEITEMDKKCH
Chain of UniProt Q13395 (Q13395 whole entry, looked up): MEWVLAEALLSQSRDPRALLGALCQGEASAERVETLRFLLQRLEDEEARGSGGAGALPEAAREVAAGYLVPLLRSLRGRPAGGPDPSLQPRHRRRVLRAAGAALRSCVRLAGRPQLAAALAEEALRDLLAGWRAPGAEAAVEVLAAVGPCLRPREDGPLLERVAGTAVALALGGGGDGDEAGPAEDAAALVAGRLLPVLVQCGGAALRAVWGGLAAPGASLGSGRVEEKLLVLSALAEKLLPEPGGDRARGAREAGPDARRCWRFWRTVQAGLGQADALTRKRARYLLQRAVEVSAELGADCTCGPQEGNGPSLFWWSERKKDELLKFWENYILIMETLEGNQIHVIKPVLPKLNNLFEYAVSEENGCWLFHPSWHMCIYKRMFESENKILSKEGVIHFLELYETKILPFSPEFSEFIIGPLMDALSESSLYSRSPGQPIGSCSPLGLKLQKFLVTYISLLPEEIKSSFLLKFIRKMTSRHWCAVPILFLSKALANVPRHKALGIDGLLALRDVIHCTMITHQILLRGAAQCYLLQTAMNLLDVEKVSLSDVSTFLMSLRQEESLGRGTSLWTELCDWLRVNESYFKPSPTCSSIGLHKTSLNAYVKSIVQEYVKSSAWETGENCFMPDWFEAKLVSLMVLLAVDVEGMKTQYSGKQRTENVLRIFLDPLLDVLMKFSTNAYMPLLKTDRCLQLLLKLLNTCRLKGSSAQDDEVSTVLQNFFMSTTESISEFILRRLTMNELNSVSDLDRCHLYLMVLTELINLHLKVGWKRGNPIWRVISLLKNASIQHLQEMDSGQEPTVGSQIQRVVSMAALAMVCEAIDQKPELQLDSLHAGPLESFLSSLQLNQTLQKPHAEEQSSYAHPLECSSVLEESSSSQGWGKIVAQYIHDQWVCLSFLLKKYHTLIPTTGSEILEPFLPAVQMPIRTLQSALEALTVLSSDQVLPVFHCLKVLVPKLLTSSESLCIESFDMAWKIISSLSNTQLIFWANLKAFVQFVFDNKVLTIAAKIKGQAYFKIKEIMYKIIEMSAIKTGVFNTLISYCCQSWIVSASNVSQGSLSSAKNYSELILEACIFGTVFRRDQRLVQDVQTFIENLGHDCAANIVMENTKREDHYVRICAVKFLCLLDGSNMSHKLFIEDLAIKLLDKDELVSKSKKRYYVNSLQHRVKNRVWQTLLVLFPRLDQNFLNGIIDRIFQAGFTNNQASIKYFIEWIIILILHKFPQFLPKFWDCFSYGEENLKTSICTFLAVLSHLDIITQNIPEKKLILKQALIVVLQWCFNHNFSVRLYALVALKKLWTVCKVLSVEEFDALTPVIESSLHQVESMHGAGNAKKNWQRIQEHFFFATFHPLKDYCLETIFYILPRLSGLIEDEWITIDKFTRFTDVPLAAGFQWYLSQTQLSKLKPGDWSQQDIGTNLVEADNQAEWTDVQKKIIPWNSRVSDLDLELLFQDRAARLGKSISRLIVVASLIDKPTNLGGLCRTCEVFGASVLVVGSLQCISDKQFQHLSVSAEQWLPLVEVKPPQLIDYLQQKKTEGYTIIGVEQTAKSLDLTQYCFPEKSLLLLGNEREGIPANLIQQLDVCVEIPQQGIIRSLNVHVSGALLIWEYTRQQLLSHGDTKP
Chain of UniProt Q13586 (Q13586 whole entry, looked up): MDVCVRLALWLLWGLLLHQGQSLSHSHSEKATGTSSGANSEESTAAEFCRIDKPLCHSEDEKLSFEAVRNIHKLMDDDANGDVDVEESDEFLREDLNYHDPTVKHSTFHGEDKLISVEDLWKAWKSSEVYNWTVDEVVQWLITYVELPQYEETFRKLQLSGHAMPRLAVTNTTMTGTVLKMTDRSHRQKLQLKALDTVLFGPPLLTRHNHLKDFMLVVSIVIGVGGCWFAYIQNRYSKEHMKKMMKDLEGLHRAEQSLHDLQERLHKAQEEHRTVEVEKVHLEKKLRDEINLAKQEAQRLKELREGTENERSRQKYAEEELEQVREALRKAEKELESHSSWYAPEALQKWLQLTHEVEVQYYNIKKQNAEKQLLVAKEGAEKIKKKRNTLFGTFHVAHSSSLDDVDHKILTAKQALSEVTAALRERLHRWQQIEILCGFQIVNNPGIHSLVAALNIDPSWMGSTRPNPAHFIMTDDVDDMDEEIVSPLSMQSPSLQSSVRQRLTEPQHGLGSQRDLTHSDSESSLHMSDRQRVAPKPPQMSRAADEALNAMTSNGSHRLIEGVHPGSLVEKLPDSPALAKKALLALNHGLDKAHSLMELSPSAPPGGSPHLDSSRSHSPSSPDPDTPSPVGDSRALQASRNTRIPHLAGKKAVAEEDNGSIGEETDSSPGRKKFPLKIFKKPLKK
Chain of UniProt Q9NXE4 (Q9NXE4 whole entry, looked up): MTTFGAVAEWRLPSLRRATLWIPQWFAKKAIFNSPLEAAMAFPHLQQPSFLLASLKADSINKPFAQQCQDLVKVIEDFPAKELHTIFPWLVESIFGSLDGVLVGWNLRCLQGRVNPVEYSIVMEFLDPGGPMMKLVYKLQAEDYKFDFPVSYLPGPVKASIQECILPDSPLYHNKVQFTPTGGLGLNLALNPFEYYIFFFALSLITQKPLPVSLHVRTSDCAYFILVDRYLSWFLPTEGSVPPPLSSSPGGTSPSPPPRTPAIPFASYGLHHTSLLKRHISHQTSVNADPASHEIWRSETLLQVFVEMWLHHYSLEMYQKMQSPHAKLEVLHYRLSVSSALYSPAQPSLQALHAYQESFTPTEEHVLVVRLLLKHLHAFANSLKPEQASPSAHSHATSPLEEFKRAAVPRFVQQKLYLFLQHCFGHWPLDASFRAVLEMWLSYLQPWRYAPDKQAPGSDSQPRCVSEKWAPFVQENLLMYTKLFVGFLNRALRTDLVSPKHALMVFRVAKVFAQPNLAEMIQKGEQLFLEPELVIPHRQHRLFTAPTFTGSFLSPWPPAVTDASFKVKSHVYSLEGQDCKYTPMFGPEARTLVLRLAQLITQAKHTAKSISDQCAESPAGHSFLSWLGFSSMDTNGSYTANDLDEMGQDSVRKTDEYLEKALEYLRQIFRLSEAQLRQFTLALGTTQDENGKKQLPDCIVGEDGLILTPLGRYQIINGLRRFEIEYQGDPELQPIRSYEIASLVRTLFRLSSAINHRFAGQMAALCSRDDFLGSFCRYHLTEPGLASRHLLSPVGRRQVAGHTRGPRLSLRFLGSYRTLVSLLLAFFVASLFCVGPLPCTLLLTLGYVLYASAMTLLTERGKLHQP
Chain of UniProt O00193 (O00193 whole entry, looked up): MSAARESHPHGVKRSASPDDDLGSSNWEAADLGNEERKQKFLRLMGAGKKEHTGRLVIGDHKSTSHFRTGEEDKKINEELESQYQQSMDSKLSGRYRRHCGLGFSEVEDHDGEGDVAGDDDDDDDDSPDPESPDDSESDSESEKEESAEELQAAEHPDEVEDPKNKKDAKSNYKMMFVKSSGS

In the case of ST6GAL1 (UniProt P15907), the log2 fold change was -0.01 in [1]; 0.002 in [2]; 0.021 in experiment [3]; 0.041 in experiment [4]; 0.058 in experiment [5]; -0.051 in experiment [6]. The log2 fold change was -0.009 in [7], 0.024 in experiment [8], 0.02 in experiment [9] and 0.011 in [10].
On to TAX1BP1 (UniProt Q86VP1), for which the log2 fold change is -0.015 in [1]; -0.007 in experiment [2]; -0.195 in experiment [3]; 0.066 in [4]; -0.008 in [5]; -0.124 in experiment [6]. The log2 fold change is 0.076 in experiment [7], 0.088 in experiment [8], 0.075 in [9] and -0.006 in experiment [10].
As for TBRG4 (UniProt Q969Z0), the log2 fold change is -0.031 in experiment [1]; 0 in experiment [2]; -0.188 in [3]; -0.134 in [4]; -0.578 (active) in experiment [5]; -0.624 in [6]. Further, the log2 fold change in experiment [7] is -0.038; in [8], -0.014; in [9], 0.029; in experiment [10], -0.171.
STK25 (UniProt O00506): the log2 fold change in experiment [1] was 0.051; in experiment [2], -0.067; in experiment [3], 0; in experiment [4], 0.015; in experiment [5] it was -0.039; in experiment [6] it was -0.02. In addition, the log2 fold change in experiment [7] is 0.066; in experiment [8] it was 0.034; in experiment [9], -0.015; in experiment [10] it was 0.08.
As for TBC1D15 isoform 3 (UniProt Q8TC07), the log2 fold change in [1] is 0.235; in experiment [2] it was -0.021; in experiment [3] it was 0.009; in [4] it was 0.041; in experiment [5], -0.082; in experiment [6] it was -0.326 (active). The log2 fold change in experiment [7] is 0.012; in experiment [8], 0.056; in experiment [9], 0; in [10] it was -0.01.
In the case of TAMM41 isoform 3 (UniProt Q96BW9), the log2 fold change was 0.075 in experiment [1]; 0.022 in experiment [2]; -0.061 in experiment [3]; -0.04 in experiment [4]; -0.172 in [5]; -0.214 in [6]. The log2 fold change is 0.043 in [7], 0.015 in experiment [8], 0.013 in experiment [9] and 0.169 in [10].
As for STIM1 (UniProt Q13586), the log2 fold change in experiment [1] was 0.006; in experiment [2], 0.007; in experiment [3], -0.06; in experiment [4], -0.036; in experiment [5], -0.067; in experiment [6], -0.33 (active). Further, the log2 fold change in experiment [7] is 0.034; in experiment [8], -0.011; in [9], 0.006; in experiment [10], 0.067.
Consider TEX30 (UniProt Q5JUR7), for which the log2 fold change in experiment [1] was -0.013; in experiment [2], 0.08; in experiment [3], -0.048; in [4], 0.053; in [5], -0.251; in [6] it was -0.075. The log2 fold change in experiment [7] was 0.03; in experiment [8], 0.105; in [9], 0.061; in experiment [10], 0.028.
In the case of SLC4A2 (UniProt P04920), the log2 fold change in experiment [1] was 0.022; in experiment [2] it was -0.024; in experiment [3], -0.015; in [4], 0.003; in experiment [5] it was -0.07; in [6], -0.165. Further, the log2 fold change in [7] is 0.143; in [8] it was 0.054; in [9], 0.042; in experiment [10], 0.01.
SUCLA2 (UniProt Q9P2R7): the log2 fold change in experiment [1] is 0.02; in experiment [2] it was -0.045; in experiment [3] it was 0.014; in experiment [4] it was -0.021; in [5], -0.151; in experiment [6], -0.107. Further, the log2 fold change in experiment [7] was -0.033; in [8], -0.034; in experiment [9] it was -0.021; in experiment [10] it was 0.022.
SMAP (UniProt O00193): the log2 fold change is 0.134 in [1]; -0.063 in experiment [2]; -0.021 in experiment [3]; 0.007 in experiment [4]; -0.004 in [5]; 0.058 in experiment [6]. Moreover, the log2 fold change in experiment [7] was -0.018; in experiment [8], -0.049; in [9], 0.029; in [10] it was -0.021.
As to TARBP1 (UniProt Q13395), the log2 fold change in experiment [1] is 0.062; in experiment [2] it was -0.007; in experiment [3], -0.01; in experiment [4], 0.003; in experiment [5], -0.074; in experiment [6], -0.066. Further, the log2 fold change was 0.009 in experiment [7], 0.041 in experiment [8], 0.04 in [9] and 0.184 in experiment [10].
Consider SMPD4 isoform 4 (UniProt Q9NXE4), for which the log2 fold change in experiment [1] was -0.034; in [2], -0.044; in experiment [3] it was 0.12; in experiment [4], -0.072; in experiment [5], -0.095; in experiment [6], -0.279 (active). Also, the log2 fold change in experiment [7] was 0.005; in experiment [8], -0.002; in experiment [9], -0.019; in experiment [10] it was 0.038.
